A selection: hits, their analogues and other compounds. The true share with any hit is near 0.44%.
ERG Ets-DNA blk = inhibitors of human ERG Ets domain-DNA interaction | P11308 | fluorescence polarization, His-ERG Ets domain / labelled DNA | Potency, µM (top dose mostly 76.9 µM), actives largely listed as inhibitors | 370,000 tested, 0.028% active | AID 624246; active means well fitted inhibition curve with a large enough effect in the polarisation, with a control signal flat; inconclusive means small, poorly fitted or top-dose-only effect, or effect the other way, or a change in a side signal; inactive means no such curve, though single readings can be large or run the other way; the % refers to the polarisation;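 further: polarization taken with two DNA probes labelled with fluorescein and Texas red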
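His-tagged ERG Ets domain (1 uM in the protein solution; 300mM KCl, 50mM Tris-HCl, 1mM EDTA, 1mM DTT, pH 7.5) received compound, then a probe mix of 5 nM fluorescein-DNA and 100nM Texas-615-DNA. Fluorescence polarization was read for both dyes.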
TR SRC2 fluor cs = counter-screen for TRb-SRC2 inhibitors: fluorescence interference. TRb/SRC2 Texas Red total fluorescence interference. Potency, µM (series often up to 106 µM). 280,000 tested, 0.29% active; active means well fitted curve in either direction with a large enough effect; inconclusive means small, poorly fitted or top-dose-only effect
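Human TRβ ligand-binding domain (0.6 uM) and Texas Red SRC2 peptide (20 nM) in Tris buffer with 1 uM T3 and 5% DMSO were incubated with pinned compound for 5 hr at ambient temperature. Total fluorescence was computed as S + 2P (555/632 nm).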
GoLoco inh red = inhibitors of human Gai1-RGS12 GoLoco interaction (red fluorophore); P63096; Gai1:RGS12 GoLoco peptide FP, rhodamine, 10 min; Potency, µM (titrated, usually from 61.6 µM), hits mostly inhibitors; 230,000 tested, 0.44% active; AID 880; active means well fitted inhibition curve with a large enough effect, not every such curve was filed as active; inactive means no such curve, though single readings can be large or run the other way; further: nearly all actives have a fitted effect of over 30% in size
TRb-SRC2 inh = disrupts binding of human TR beta to SRC2 | P10828 | TRbeta-SRC2 peptide binding, fluorescence polarization; receptor liganded with 1 µM T3 | Potency, µM (highest dose often 106 µM), most hits filed as inhibitors | 280,000 tested, 0.065% active; further: nearly all actives have a fitted effect of over 50% in size
Target sequence (P10828 whole entry, looked up): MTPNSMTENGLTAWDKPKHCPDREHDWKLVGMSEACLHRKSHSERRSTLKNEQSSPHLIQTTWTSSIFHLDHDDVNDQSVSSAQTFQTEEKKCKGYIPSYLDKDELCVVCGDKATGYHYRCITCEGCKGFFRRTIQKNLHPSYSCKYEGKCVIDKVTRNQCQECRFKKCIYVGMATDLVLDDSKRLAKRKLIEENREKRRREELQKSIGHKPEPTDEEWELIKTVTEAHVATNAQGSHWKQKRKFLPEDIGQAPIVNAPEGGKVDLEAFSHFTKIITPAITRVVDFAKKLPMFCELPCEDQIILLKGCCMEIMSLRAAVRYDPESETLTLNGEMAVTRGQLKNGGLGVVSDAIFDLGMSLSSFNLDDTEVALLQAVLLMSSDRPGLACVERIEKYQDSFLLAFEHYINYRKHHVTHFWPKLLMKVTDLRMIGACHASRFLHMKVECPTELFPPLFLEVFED
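Each compound concentration gave % activity, normalized to unbound and bound Texas Red SRC2 controls, from polarization read after 5 hr ambient incubation with T3-loaded human TRb LBD.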
Apoferritin bind = candidate novel general anesthetic via apoferritin binding; Potency, µM (series often up to 77.5 µM), usual class: inhibitors; 350,000 tested, 0.074% active; apoferritin/1-aminoanthracene competitive binding, fluorescence; P02791; AID 485281; further: nearly all actives have a fitted effect of over 20% in size
Target sequence (P02791 2-175 limits assumed): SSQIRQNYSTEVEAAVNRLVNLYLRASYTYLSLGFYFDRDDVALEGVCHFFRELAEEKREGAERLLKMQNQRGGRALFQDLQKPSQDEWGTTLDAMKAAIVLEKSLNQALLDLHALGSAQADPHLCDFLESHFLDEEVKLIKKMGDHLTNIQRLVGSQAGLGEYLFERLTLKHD
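Horse-spleen apoferritin (10 uM) was mixed with 50% saturated 1-aminoanthracene in PBS, exposed to compounds for 10 min at room temperature, and read for fluorescence (ex 380 nm, em 535 nm). Competitive displacement was fitted with a four-parameter Hill equation.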
Hits are given with their value; . = inactive; ? = inconclusive; / = no result shown; ! = not confirmed by another sample; [ ] = dose if it differs, or a comment. Unless noted, the call rests on the fitted dose curve; in most records, active means well fitted curve in the direction sought with a large enough effect; inconclusive means small, poorly fitted or top-dose-only effect, or another doubt; inactive means no such curve, though single readings can be large; an effect the other way counts as inactive or inconclusive.

SMILES	ERG Ets-DNA blk	TR SRC2 fluor cs	GoLoco inh red	TRb-SRC2 inh	Apoferritin bind
COc1ccc(N=Cc2c(O)cc(C)oc2=O)cc1	.	.	.	.	.
CN(C)C(=O)c1ccc(-c2cc(Nc3ccccc3)ncn2)cc1	/	/	.	/	/
CC(=O)c1c(C)c([N+](=O)[O-])c(C(C)(C)C)c([N+](=O)[O-])c1C	/	.	/	.	/
CCc1ccccc1NC(=O)c1cnc2sc(N3CCCC3)nn2c1=O	.	35.5µM[quencher]	/	.	.
COC1=CC(=O)C(C(=O)c2ccccc2)=CC1=O	/	.	6.3µM	?	.
Cc1ccc(S(=O)(=O)CNC(=S)c2cccc(C)c2)cc1	.	.	.	.	28µM
Cn1c(=O)[nH]c(=O)n(C2CCCCC2)c1=O	/	.	/	.	/
Cc1c(C(=O)Nc2nc3ccccc3[nH]2)oc2ccccc12	.	.	13µM	.	.
COc1ccc(CCN2CCC[C@H](CN3CCc4cc(OC)c(OC)cc4CC3=O)C2)cc1OC	/	.	/	.	.
CN(C)c1ccc(/C=C/C=C2/SC(=S)N(c3ccccc3)C2=O)cc1	?	3.2µM[fluorescent]	.	?	.
c1ccc2c(c1)Cc1ccccc1-2	/	.	/	.	/
O=C(NCc1cccs1)c1ccc2c(c1)sc1nc(-c3ccc(F)cc3)cn12	.	.	/	.	.
Cc1cc([N+](=O)[O-])cnc1NC(C)c1ccccc1 (centres undefined)	.	.	.	.	8.9µM
COc1ccccc1N1CCN(CCn2c(=O)c3c(c4ccccc4n3C)n(C)c2=O)CC1	/	.	.	.	.
CCCCN(CCCC)CCCC	/	.	/	.	/
COc1cc(C(=O)O[C@@H]2CC3CC[C@]2(C)C3(C)C)ccc1O	/	.	/	.	?
O=C(N/N=C/c1cc2c3c(c1O)CCCN3CCC2)c1ccccc1O	?	.	28µM	.	.
O=C(O)c1cccc(SSc2cccc(C(=O)O)c2)c1	/	/	.[14.2 µM]	/	/
COc1ccc(CNC(=O)C2CCN(S(=O)(=O)c3ccc4nc5c(c(C(=O)O)c4c3)CC(C)CC5)CC2)cc1 (centres undefined)	.	.	/	.	.
Cc1cc(C)cc(N=C2NC(=O)/C(=C/c3cccs3)S2)c1	.	.	1.8µM	.	.
CC(=O)Nc1ccc(NC(=O)CCCCCN2C(=O)c3ccccc3C2=O)cc1	.	.	.	.	.
CS(=O)(=O)c1cc([N+](=O)[O-])c(Sc2nc3ccccc3[nH]2)c([N+](=O)[O-])c1	.	.	7.94µM	.	.
CO[C@]12C[C@@H](COC(=O)c3cncc(Br)c3)CN(C)[C@@H]1Cc1cn(C)c3cccc2c13	/	.	12.6µM!	.	/
CCOc1cc(CNc2ccc(N3CCCCC3)cc2)cc(Br)c1OCC(=O)NC(C)(C)C	.	.	.	.	?
COc1cc(OC)cc(OC)c1	/	.	17.8µM	.	.
SMILES	ERG Ets-DNA blk	TR SRC2 fluor cs	GoLoco inh red	TRb-SRC2 inh	Apoferritin bind
CC[C@H](C)[C@H](NC(=O)[C@H](CCC(=O)O)NC(=O)[C@@H](N)CO)C(=O)N[C@@H](CCC(N)=O)C(=O)N[C@@H](CC(C)C)C(=O)N[C@@H](CCSC)C(=O)N[C@@H](Cc1cnc[nH]1)C(=O)N[C@@H](CC(N)=O)C(=O)N[C@@H](CC(C)C)C(=O)NCC(=O)N[C@@H](CCCCN)C(=O)N[C@@H](Cc1cnc[nH]1)C(=O)N[C@@H](CC(C)C)C(=O)N[C@@H](CC(N)=O)C(=O)N[C@@H](CO)C(=O)N[C@@H](CCSC)C(=O)N[C@@H](CCC(=O)O)C(=O)N[C@@H](CCCNC(=N)N)C(=O)N[C@H](C(=O)N[C@@H](CCC(=O)O)C(=O)N[C@@H](Cc1c[nH]c2ccccc12)C(=O)N[C@@H](CC(C)C)C(=O)N[C@@H](CCCNC(=N)N)C(=O)N[C@@H](CCCCN)C(=O)N[C@@H](CCCCN)C(=O)N[C@@H](CC(C)C)C(=O)N[C@@H](CCC(N)=O)C(=O)N[C@@H](CC(=O)O)C(=O)N[C@H](C(=O)N[C@@H](Cc1cnc[nH]1)C(=O)N[C@@H](CC(N)=O)C(=O)N[C@@H](Cc1ccccc1)C(=O)O)C(C)C)C(C)C	/	.	/	.	.
CC(Sc1ccc(Cl)cc1)C(=O)Nc1ccccc1-c1ccccc1 (centres undefined)	.	25µM[quencher]	.	.	.
O=C(Cc1ccccc1Nc1c(Cl)cccc1Cl)OCO/N=[N+](\[O-])N1CCCC1	/	.	/	.	.
Cc1cc(NC(=O)/C(C#N)=C/c2ccc(-c3cccc(C(F)(F)F)c3)o2)n(-c2ccccc2)n1	.	.	.	.	.
CC1=C(c2ccc(Cl)cc2)S(=O)(=O)N=C1N1CCC(C(=O)NCCc2ccco2)CC1	.	.	/	.	.
Cc1cc(C)c(N(Cc2ccccc2)S(=O)(=O)c2ccc(OCCNC(=O)c3cc4ccccc4o3)cc2)c(C(=O)NO)c1	/	.	/	.	.
CC(=O)Oc1cc(C)c(OC(C)=O)c2ccccc12	/	.	.	.	/
COc1cc(-c2cc(OC)c3c(C)oc(C)c3c(=O)c2)ccc1OC(=O)c1cccc(Cl)c1	.	501µM[quencher]	/	?	.
CC1COCc2cc3c(cc21)C(C)(C)C(C)C3(C)C (centres undefined)	/	.	/	.	/
CC(=O)Nc1ccc(Oc2cc(N)cc([N+](=O)[O-])c2)cc1	.	.	.	.	.
C[N+]1(CCCCCCC(=O)/C=N/O)CCCCCC1	.	.	13µM	.	.
CC(C)COCC(CN(Cc1ccccc1)c1ccccc1)N1CCCC1 (centres undefined)	.	.	11µM!	.	.
Cc1ccc(NC(=O)CCCCCCCCCCC2COCCO2)c(C)c1 (centres undefined)	/	0.025µM[quencher]	.	?	.
COC(=O)c1ccc(Cn2c(C)cc(C)[n+]2C)o1	.	.	18µM	.	.
COc1cc(CNc2ccc(O)cc2)cc(Br)c1OCc1ccccc1	40µM	.	.	?	?
CCCC(=Nc1ccc(N)cc1)C1=C(O)C(C(=O)OC)C(C)(C)CC1=O (centres undefined)	?	45µM[fluorescent]	14µM	35µM	.
COc1ccc(NS(=O)(=O)c2ccc3[nH]c4c(c3c2)CCCC4)cc1OC	.	.	/	.	.
O=C(/C=C/Nc1ccc(F)cc1F)c1cccs1	.	.	.	.	.
Cc1cc(C(C)(C)CC(C)(C)C)ccc1OCCOCC[N+](C)(C)Cc1ccccc1	?	.	.	.	31.6µM
Cc1ccc(C(=O)N2CCCCC2)cc1NC1=C(Cl)C(=O)N(Cc2ccccc2)C1=O	.	/	/	/	/
CCOc1ccc2nc(N3CCCC(C(=O)NCCc4ccc(SC)cc4)C3)sc2c1 (centres undefined)	.	39.8µM[quencher]	/	.	.
CCOC(=O)c1cccc(NC(=O)c2cncc(Br)c2)c1	.	.	.	.	.
CO[Si](CCCOCC1CO1)(OC)OC (centres undefined)	/	.	/	.	/
NC(=S)COc1ccccc1	.	.	22.4µM	.	.
COc1ccc(Br)cc1CNc1ccc(O)cc1	.	?	20µM	8.9µM	.
COc1ccc(NS(=O)(=O)c2cc(NC(=O)c3ccco3)ccc2N2CCCCC2)cc1	.	.	8.91µM	.	.
CCCOP(=O)(c1ccc(N(C)C)cc1)C(Nc1ccccc1)c1ccc(N(C)C)cc1 (centres undefined)	.	31.6µM[quencher]	.	.	.
COc1cccc(O)c1O	/	.	.	.	.
Cc1nn(-c2ccccc2)c(N2CCCC2)c1/C=N/NC(=O)c1ccccc1O	.	.	.	.	.
COc1ccc(CNc2nc(-c3ccc(N(C)C)cc3)nc3ccccc23)c(OC)c1	/	/	8.91µM	/	/
